# Results taken from PubChem BioAssay AID1159580 (chemical genetic matrix, 2015).
# “And” between values parts separate entries of the source, which are not always exact repeats. Equal values may be shown once. Among all 5,500 compounds or so, about 2,000 (36%) were called active. Roughly 18% stayed inconclusive and do not appear here. Some of the results follow. A number with no mark means an inactive call. Cut-off read from the data, not from the text of the source: active = normalized growth mostly below about 0.91 (no sharp cut-off); inconclusive = no clear call, values can overlap the other calls; inactive = mostly above about 0.92.
# Experiment: chemical genetic growth profiling, strain panel (AID 1159580);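 note: tested at 20 µM; growth read once vehicle control cultures reached saturation at 30 °C; 1 = growth at the plate median or of vehicle wells; lower values mean less growth of the strain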
# Details: S. cerevisiae deletion strains, growth OD
smiles,measurement,setting,value
O=C1c2c(O)cccc2Cc2cccc(O)c21,normalized growth,"locus YAL013W, strain DEP1, active compounds read low",1.04
same,normalized growth,"locus YAL021C, strain ccr4, active compounds read low",0.958
same,normalized growth,"locus YAL026C, strain drs2, active compounds read low",0.988
same,normalized growth,"locus YAL030W, strain snc1, active compounds read low",0.986
same,normalized growth,"locus YBL061C, strain skt5, active compounds read low",1
same,normalized growth,"locus YBR009C, strain hhf1, active compounds read low",0.997
same,normalized growth,"locus YBR021W, strain FUR4, active compounds read low",1
same,normalized growth,"locus YBR023C, strain chs3, active compounds read low",0.988
same,normalized growth,"locus YBR171W, strain sec66, active compounds read low",0.975
same,normalized growth,"locus YBR229C, strain ROT2, active compounds read low",0.998
same,normalized growth,"locus YBR231C, strain swc5, active compounds read low",0.981
same,normalized growth,"locus YBR279W, strain paf1, active compounds read low",0.966
same,normalized growth,"locus YCL011C, strain gbp2, active compounds read low",0.973
same,normalized growth,"locus YCL016C, strain dcc1, active compounds read low",1.03
same,normalized growth,"locus YCL029C, strain bik1, active compounds read low",0.992
same,normalized growth,"locus YCL061C, strain MRC1, active compounds read low",0.978
same,normalized growth,"locus YCL069W, strain vba3, active compounds read low",1.01
same,normalized growth,"locus YCR088W, strain abp1, active compounds read low",1.01
same,normalized growth,"locus YDL005C, strain med2, active compounds read low",0.978
same,normalized growth,"locus YDL035C, strain GPR1, active compounds read low",1.02
same,normalized growth,"locus YDL040C, strain nat1, active compounds read low",0.999
same,normalized growth,"locus YDL074C, strain BRE1, active compounds read low",1.04
same,normalized growth,"locus YDL101C, strain DUN1, active compounds read low",1.01
same,normalized growth,"locus YDL134C, strain PPH21, active compounds read low",1.02
same,normalized growth,"locus YDL185W, strain tfp1, active compounds read low",0.999
same,normalized growth,"locus YDL192W, strain arf1, active compounds read low",0.994
same,normalized growth,"locus YDR001C, strain nth1, active compounds read low",0.988
same,normalized growth,"locus YDR069C, strain doa4, active compounds read low",0.946
same,normalized growth,"locus YDR101C, strain arx1, active compounds read low",0.99
same,normalized growth,"locus YDR137W, strain rgp1, active compounds read low",0.848
same,normalized growth,"locus YDR159W, strain sac3, active compounds read low",0.982
same,normalized growth,"locus YDR162C, strain NBP2, active compounds read low",1.03
same,normalized growth,"locus YDR195W, strain ref2",1.11
same,normalized growth,"locus YDR297W, strain sur2, active compounds read low",1.01
same,normalized growth,"locus YDR318W, strain mcm21, active compounds read low",0.994
same,normalized growth,"locus YDR334W, strain swr1, active compounds read low",0.936
same,normalized growth,"locus YDR335W, strain msn5, active compounds read low",0.999
same,normalized growth,"locus YDR388W, active compounds read low",0.992
same,normalized growth,"locus YDR392W, strain spt3, active compounds read low",0.986
same,normalized growth,"locus YDR502C, strain sam2, active compounds read low",1.01
same,normalized growth,"locus YEL003W, strain gim4, active compounds read low",1.03
same,normalized growth,"locus YEL037C, strain rad23, active compounds read low",1
same,normalized growth,"locus YEL061C, strain CIN8 (second series), active compounds read low",0.986
same,normalized growth,"locus YEL061C, strain CIN8, active compounds read low",1
same,normalized growth,"locus YER015W, strain faa2, active compounds read low",1.01
same,normalized growth,"locus YER016W, strain bim1, active compounds read low",1.01
same,normalized growth,"locus YER110C, active compounds read low",0.997
same,normalized growth,"locus YER111C, strain swi4, active compounds read low",1.01
same,normalized growth,"locus YER155C, strain BEM2 (second series), active compounds read low",0.957
same,normalized growth,"locus YER155C, strain BEM2, active compounds read low",0.997
same,normalized growth,"locus YER167W, strain BCK2, active compounds read low",1
same,normalized growth,"locus YFR010W, strain ubp6, active compounds read low",0.957
same,normalized growth,"locus YGL078C, strain dbp3, active compounds read low",0.992
same,normalized growth,"locus YGL086W, strain mad1, active compounds read low",1
same,normalized growth,"locus YGL167C, strain pmr1, active compounds read low",0.962
same,normalized growth,"locus YGL173C, strain kem1, active compounds read low",0.996
same,normalized growth,"locus YGL227W, strain vid30, active compounds read low",0.976
same,normalized growth,"locus YGL240W, strain doc1, active compounds read low",0.985
same,normalized growth,"locus YGL248W, strain PDE1, active compounds read low",1.02
same,normalized growth,"locus YGL253W, strain hxk2, active compounds read low",0.963
same,normalized growth,"locus YGR078C, strain PAC10, active compounds read low",1.03
same,normalized growth,"locus YGR135W, strain pre9, active compounds read low",0.999
same,normalized growth,"locus YGR252W, strain gcn5, active compounds read low",1.02
same,normalized growth,"locus YHR013C, strain ard1, active compounds read low",1
same,normalized growth,"locus YHR027C, strain rpn1, active compounds read low",0.976
same,normalized growth,"locus YHR030C, strain SLT2, active compounds read low",1.01 and 1.06
same,normalized growth,"locus YHR079C, strain IRE1 (second series), active compounds read low",0.994
same,normalized growth,"locus YHR079C, strain IRE1, active compounds read low",1.08
same,normalized growth,"locus YHR094C, strain hxt1, active compounds read low",0.993
same,normalized growth,"locus YHR129C, strain ARP1, active compounds read low",1.01
same,normalized growth,"locus YHR142W, strain chs7, active compounds read low",1.02
same,normalized growth,"locus YHR200W, strain rpn10, active compounds read low",1
same,normalized growth,"locus YIL066C, strain RNR3, active compounds read low",1.02
same,normalized growth,"locus YIL073C, strain SPO22, active compounds read low",1.03
same,normalized growth,"locus YIL125W, strain kgd1, active compounds read low",1
same,normalized growth,"locus YIR030C, strain dcg1, active compounds read low",0.992
same,normalized growth,"locus YJL092W, strain hpr5, active compounds read low",1.01
same,normalized growth,"locus YJL095W, strain BCK1 (second series), active compounds read low",0.967
same,normalized growth,"locus YJL095W, strain BCK1, active compounds read low",1.05 and 1.06
same,normalized growth,"locus YJL115W, strain asf1, active compounds read low",0.982
same,normalized growth,"locus YJL129C, strain trk1, active compounds read low",1.05
same,normalized growth,"locus YJL134W, strain LCB3, active compounds read low",1.01
same,normalized growth,"locus YJL154C, strain vps35, active compounds read low",0.988
same,normalized growth,"locus YJL164C, strain tpk1, active compounds read low",1.02
same,normalized growth,"locus YJL166W, strain qcr8, active compounds read low",0.984
same,normalized growth,"locus YJL168C, strain set2, active compounds read low",0.99
same,normalized growth,"locus YJL187C, strain SWE1 (second series), active compounds read low",1.02
same,normalized growth,"locus YJL187C, strain SWE1, active compounds read low",1
same,normalized growth,"locus YJR043C, strain POL32, active compounds read low",1.06
same,normalized growth,"locus YJR066W, strain TOR1, active compounds read low",0.994
same,normalized growth,"locus YJR075W, strain HOC1, active compounds read low",1.03
same,normalized growth,"locus YKL009W, strain mrt4, active compounds read low",1.01
same,normalized growth,"locus YKL068W, active compounds read low",0.99
same,normalized growth,"locus YKL085W, strain MDH1 (second series), active compounds read low",0.994
same,normalized growth,"locus YKL085W, strain MDH1, active compounds read low",0.994
same,normalized growth,"locus YKL160W, strain elf1, active compounds read low",1
same,normalized growth,"locus YKR001C, strain vps1, active compounds read low",1.01
same,normalized growth,"locus YKR026C, strain gcn3, active compounds read low",0.991
same,normalized growth,"locus YKR091W, strain srl3, active compounds read low",0.985
same,normalized growth,"locus YLL001W, strain dnm1, active compounds read low",1
same,normalized growth,"locus YLL026W, active compounds read low",1
same,normalized growth,"locus YLL041C, strain sdh2, active compounds read low",0.997
same,normalized growth,"locus YLR027C, strain aat2, active compounds read low",1.03
same,normalized growth,"locus YLR039C, strain RIC1, active compounds read low",1.24
same,normalized growth,"locus YLR058C, strain SHM2, active compounds read low",1.01
same,normalized growth,"locus YLR102C, strain apc9, active compounds read low",0.995
same,normalized growth,"locus YLR113W, strain HOG1, active compounds read low",1.13
same,normalized growth,"locus YLR221C, strain rsa3, active compounds read low",0.985
same,normalized growth,"locus YLR258W, strain gsy2, active compounds read low",0.976
same,normalized growth,"locus YLR262C, strain YPT6 (second series), active compounds read low",0.862
same,normalized growth,"locus YLR262C, strain YPT6, active compounds read low",1.28
same,normalized growth,"locus YLR268W, strain sec22, active compounds read low",1.02
same,normalized growth,"locus YLR320W, strain mms22, active compounds read low",0.996
same,normalized growth,"locus YLR330W, strain CHS5, active compounds read low",1
same,normalized growth,"locus YLR342W, strain FKS1 (second series), active compounds read low",1.01
same,normalized growth,"locus YLR342W, strain FKS1, active compounds read low",0.996
same,normalized growth,"locus YLR357W, strain rsc2, active compounds read low",0.921
same,normalized growth,"locus YLR370C, strain arc18, active compounds read low",0.985
same,normalized growth,"locus YLR371W, strain rom2, active compounds read low",1
same,normalized growth,"locus YLR384C, strain iki3, active compounds read low",0.974
same,normalized growth,"locus YLR418C, strain cdc73, active compounds read low",1.11
same,normalized growth,"locus YML016C, strain PPZ1, active compounds read low",1
same,normalized growth,"locus YML032C, strain rad52, active compounds read low",0.996
same,normalized growth,"locus YML120C, strain ndi1, active compounds read low",1.02
same,normalized growth,"locus YML124C, strain tub3, active compounds read low",0.988
same,normalized growth,"locus YMR058W, strain fet3, active compounds read low",0.999
same,normalized growth,"locus YMR078C, strain ctf18, active compounds read low",0.999
same,normalized growth,"locus YMR125W, strain sto1, active compounds read low",0.988
same,normalized growth,"locus YMR129W, active compounds read low",0.995
same,normalized growth,"locus YMR205C, strain PFK2, active compounds read low",1.03
same,normalized growth,"locus YMR223W, strain ubp8, active compounds read low",1
same,normalized growth,"locus YMR231W, strain pep5, active compounds read low",0.976
same,normalized growth,"locus YMR263W, strain SAP30, active compounds read low",1.02
same,normalized growth,"locus YMR307W, strain GAS1, active compounds read low",0.997
same,normalized growth,"locus YNL067W, strain RPL9B, active compounds read low",1.04
same,normalized growth,"locus YNL071W, strain lat1, active compounds read low",1.02
same,normalized growth,"locus YNL183C, strain NPR1, active compounds read low",1
same,normalized growth,"locus YNL209W, strain ssb2, active compounds read low",1
same,normalized growth,"locus YNL233W, strain BNI4, active compounds read low",1.05
same,normalized growth,"locus YNL248C, strain rpa49, active compounds read low",0.906
same,normalized growth,"locus YNL250W, strain rad50, active compounds read low",0.99
same,normalized growth,"locus YNL271C, strain bni1, active compounds read low",0.989
same,normalized growth,"locus YNL298W, strain CLA4, active compounds read low",0.985
same,normalized growth,"locus YNL307C, strain MCK1, active compounds read low",1.01
same,normalized growth,"locus YNL322C, strain KRE1 (second series), active compounds read low",0.988
same,normalized growth,"locus YNL322C, strain KRE1, active compounds read low",1
same,normalized growth,"locus YNR049C, strain mso1, active compounds read low",1.01
same,normalized growth,"locus YNR052C, strain pop2, active compounds read low",0.993
same,normalized growth,"locus YOL012C, strain htz1",0.791
same,normalized growth,"locus YOL147C, strain pex11, active compounds read low",0.997
same,normalized growth,"locus YOR001W, strain rrp6, active compounds read low",0.979
same,normalized growth,"locus YOR061W, strain CKA2, active compounds read low",1.01
same,normalized growth,"locus YOR069W, strain VPS5, active compounds read low",1.01
same,normalized growth,"locus YOR070C, strain gyp1, active compounds read low",1.03
same,normalized growth,"locus YOR080W, strain dia2, active compounds read low",1
same,normalized growth,"locus YOR083W, strain WHI5, active compounds read low",0.954
same,normalized growth,"locus YOR106W, strain vam3, active compounds read low",0.898
same,normalized growth,"locus YOR136W, strain idh2, active compounds read low",0.993
same,normalized growth,"locus YOR144C, strain elg1, active compounds read low",0.996
same,normalized growth,"locus YOR184W, strain ser1, active compounds read low",1.02
same,normalized growth,"locus YOR231W, strain MKK1, active compounds read low",1.07
same,normalized growth,"locus YOR265W, strain rbl2, active compounds read low",0.996
same,normalized growth,"locus YOR270C, strain vph1, active compounds read low",0.755 (active)
same,normalized growth,"locus YOR290C, strain snf2, active compounds read low",1.02
same,normalized growth,"locus YOR316C, strain cot1, active compounds read low",0.997
same,normalized growth,"locus YPL051W, strain arl3, active compounds read low",0.914 (active)
same,normalized growth,"locus YPL078C, strain atp4, active compounds read low",1.01
same,normalized growth,"locus YPL106C, strain sse1, active compounds read low",0.919
same,normalized growth,"locus YPL240C, strain hsp82, active compounds read low",0.991
same,normalized growth,"locus YPL256C, strain CLN2, active compounds read low",1.17
same,normalized growth,"locus YPR119W, strain clb2, active compounds read low",0.988
same,normalized growth,"locus YPR141C, strain kar3, active compounds read low",0.993
same,normalized growth,"locus YPR163C, strain tif3, active compounds read low",0.997
same,normalized growth,"locus YPR167C, strain met16, active compounds read low",1
same,normalized growth,"strain wtn01, active compounds read low",0.999
